Screening results: PubChem BioAssay, several laboratories
TROY NFkB inh – inhibitors of TROY-driven NF-kB signaling, primary screen, Q293 LMP1-TROYcd cells, NF-kB luciferase, uHTS; AID 1347056, 2019; actives 0.98% (n = 360,000); Q293 LMP1-TROYcd NF-kB luciferase reporter, 4 h; inhibition, % at 10 µM;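 active = compounds whose plate-normalised and pattern-corrected inhibition of the luciferase reporter signal at the single screening dose is 50% or more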
TWEAK Fn14 block – inhibitors of TWEAK-Fn14 signaling, primary screen, luciferase reporter cells, uHTS; inhibition, % at 10 µM; actives 2% (n = 360,000); AID 1159606, 2016; TWEAK-stimulated Fn14 reporter cells, luciferase luminescence, 8 h; in the data active = inhibition above about 50%
HIF-2a block – HIF-2a reporter inhibitors, primary screen, luminescence, 786-0 RCC cells; AID 624352, 2012; actives 0.72% (n = 360,000); inhibition, % at 18.8 µM; 786-0 RCC cells HIF-2a reporter, luciferase luminescence, overnight;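 active = inhibition of the luminescence signal of 40% or more relative to plate controls, in a single-dose primary screen at 18.75 µM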
MITF TRPM1 inh – inhibitors of MITF-dependent TRPM1 promoter reporter, primary screen, cell-based, SK-MEL-5, single point, luciferase; inhibition, % at 12.5 µM; AID 488899, 2010; actives 0.83% (n = 330,000); SK-MEL-5 TRPM1 promoter luciferase, 24 h;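 active = mean inhibition across replicates of 60% or more, whatever share of single replicates reaches that level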
EBV LMP1 NFkB – EBV LMP1-driven NF-kappaB luciferase reporter inhibitors, primary screen, cell-based, luminescence, single point; LMP1-induced NF-kappaB luciferase reporter cells; inhibition, % at 12.5 µM; actives 0.69% (n = 350,000); in the data active = inhibition above about 41%;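 note: 0% = neutral control wells and 100% = reference inhibitor control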
Shn3 inh set2 – reduction of Shn3 3'UTR firefly luciferase signal, primary screen, Schnurri-3 inhibitor project, cell-based, Clone20 osteoblasts, set 2; Clone20 osteoblast Shn3 3'UTR firefly luciferase, 24 h; inhibition, % at 12.5 µM; actives 0.52% (n = 360,000); AID 588674, 2011;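 active = mean inhibition of at least 75% with every replicate also reaching 75%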;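 note: 0% = median of neutral control wells and 100% = pilot-screen positive control compound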
* marks the source's active call; other numbers are inactive results; x = not tested or not shown. Rows were chosen to be rich in hits. Some 3.4% of all compounds tested hit in one or more screens of this group.

SMILES	TROY NFkB inh	TWEAK Fn14 block	HIF-2a block	MITF TRPM1 inh	EBV LMP1 NFkB	Shn3 inh set2
COc1ccccc1CN(Cc1nc2ccccc2c(=O)[nH]1)S(=O)(=O)c1ccc2ccccc2c1	47	55*	9	42	10	21
COc1ccccc1OCCC(=O)OCC(=O)NCc1ccc(F)cc1	-5	-6	3	-3	69*	-19
C[C@H](CO)N1C[C@H](C)[C@@H](CN(C)C(=O)Oc2ccccc2)OCc2cn(nn2)CCCC1=O	-2	2	1	x	-1	-6
O=C(C1CC(=O)N(c2ccc3c(c2)OCCO3)C1)N1CCN(S(=O)(=O)c2ccccc2F)CC1 (centres undefined)	49	83*	30	9	10	-4
COc1ccc(N(CC(=O)Nc2ccccc2C(=O)N2CCCC2)S(C)(=O)=O)cc1	-2	7	5	-3	0	11
O=C(CNC(=S)N(Cc1ccccc1F)C1CCCCC1)NCCCN1CCOCC1	11	85*	-8	-5	4	-8
CCOC(=O)C[C@@H]1OC[C@H](C)N1S(=O)(=O)c1ccc(C)cc1	x	x	-9	x	x	x
Cc1ccc2nc(-c3cccc(N)c3)oc2c1	36	78*	-8	5	5	13
CCCCOCCCNc1ncnc2c1[nH]c1ccccc12	38	60*	7	11	15	83*
COc1ccc(C2C(Oc3ccccc3)C(=O)N2c2cc(C)ccc2C)cc1OC (centres undefined)	-8	-14	-5	-1	1	-2
CCCOc1ccc(F)cc1-c1cc(C(=O)NCc2cc(C(F)(F)F)cc(C(F)(F)F)c2)[nH]n1	23	53*	6	x	x	-3
Cc1[nH]c2ccccc2c1C(=O)CSC(=S)N1CCOCC1	-30	-1	-94	-13	-6	-25
Cc1nn(-c2ccccc2)c(Cl)c1/C=N/NC(=O)OC(C)(C)C	-42	8	-258	-57	-12	-18
CCOC(=O)[C@]12CCCC=C1N(Cc1cccc3ccccc13)C(=O)[C@H](CC(=O)N1CCN(C(=O)C3CC3)CC1)C2	2	-3	6	x	x	x
Cc1cc(C(=O)COC(=O)C2=COCCO2)c(C)n1-c1ccc2c(c1)OCO2	-21	-11	-155	-61	-35	-47
COc1ccccc1NS(=O)(=O)c1cccc(NC(=O)Nc2ccccc2)c1	46	34	26	-5	-1	34
C[C@@H]1CN([C@@H](C)CO)C(=O)CCCn2nncc2CO[C@@H]1CN(C)S(=O)(=O)c1ccc(F)cc1	-24	-19	1	x	4	-3
O=C(COC(=O)CCN1C(=O)/C(=C\C=C\c2ccccc2)SC1=S)Nc1cc(F)ccc1F	25	55*	83*	63*	18	39
COc1ccc(C(=O)NC(C)c2ccccc2)cc1Br (centres undefined)	4	7	2	6	-4	5
COc1ccc2nc(S(=O)Cc3ncc(C)c(OC)c3C)[nH]c2c1 (centres undefined)	2	6	-4	17	84*	-3
Cc1cc(NS(=O)(=O)c2ccc(NC(=O)c3ccc([N+](=O)[O-])s3)cc2)nc(C)n1	0	-1	15	31	2	-22
O=C(Nc1cccc(S(=O)(=O)N2CCCCC2)c1)Nc1ccc(Cl)cc1Cl	59*	83*	-37	15	-1	15
O=C(NCCOc1ccc(Cl)cc1)c1cccc(S(=O)(=O)N2CCCC2)c1	7	11	15	3	10	14
COC1C(CO)OC(n2c3c(Cl)cccc3c3c4c(c5c6cccc(Cl)c6[nH]c5c32)C(=O)NC4=O)C(O)C1O (centres undefined)	18	0	34	86*	60*	0
COc1cc2c(cc1NC(=O)C(Cl)Cl)-c1ccc(NC(=O)C(Cl)Cl)cc1C2	-36	81*	-60	74*	8	7
CCN1CCN(Cc2ccc(NC(=O)c3cc(NC(=O)c4cnnc5ccccc45)cc(OC)c3)cc2C(F)(F)F)CC1	-25	-28	-3	x	-5	16
N#C/C(=C/c1ccc(N2CCCCCC2)o1)c1ccc(F)cc1	-2	22	71*	11	-8	64
